Screening results: PubChem BioAssay, several laboratories
Most compounds without a hit are left out; they make up all but 3.3% or so of the library.
TPT1 inhibitor: blocks Candida albicans tRNA 2'-phosphotransferase | inhibition, % at 5 µM | hit rate 0.81% among 300,000 | recombinant caTPT1, FP RNA substrate dephosphorylation;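 active means inhibition above the mean of all tested compounds plus 3 SD, set per screening campaign, cut at about 24% in these data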
Fh CTSL1 inh: blocks F. hepatica cathepsin L1 in PFM18AAP counter-screen; hit rate 0.49% among 300,000; inhibition, % at 5.96 µM; recombinant F. hepatica cathepsin L1, Z-Leu-Arg-MCA fluorescence; AID 1906;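 active means inhibition above the mean of all tested compounds plus 3 SD, set per screening campaign, cut at about 17% in these data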
HNF4A DNA FP: change in binding of human HNF4 alpha to DNA; P41235; HNF4a-FITC DNA binding, fluorescence polarization, 1 h; activity change, % at 10 µM; hit rate 0.3% among 360,000; AID 1224865; in the data active means activity change above about 30%, passing the limit was not always enough
PHOSPHO1 inh: blocks human PHOSPHO1 phosphatase activity | hit rate 1.1% among 290,000 | Q8TCT1 | inhibition, % at 13.3 µM | AID 1565 | recombinant PHOSPHO1, absorbance phosphatase assay; in the data active means inhibition above about 60%
Rpn11 block: Rpn11 (human) deubiquitinase inhibition; human 26S proteasome, Ub4-pepOG fluorescence polarization; 20S core pre-blocked with epoxomicin; inhibition, % at 20 µM; hit rate 0.59% among 360,000;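 active means inhibition at 20 µM, scaled to each plate's controls, above about 33%, limit read from the data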
Target sequence (O00487 whole entry, looked up): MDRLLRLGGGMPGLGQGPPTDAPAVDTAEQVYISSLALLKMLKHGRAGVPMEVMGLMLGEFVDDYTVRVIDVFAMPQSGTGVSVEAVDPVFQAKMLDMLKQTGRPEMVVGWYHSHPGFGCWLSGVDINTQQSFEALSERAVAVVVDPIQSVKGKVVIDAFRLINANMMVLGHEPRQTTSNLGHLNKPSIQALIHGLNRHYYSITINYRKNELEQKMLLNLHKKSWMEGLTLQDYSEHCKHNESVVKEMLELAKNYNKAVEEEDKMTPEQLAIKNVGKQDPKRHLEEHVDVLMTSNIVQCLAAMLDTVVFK
CendR NRP1 mod: alters CendR peptide binding to human NRP-1; FAM-RPARPAR peptide binding to NRP-1, fluorescence polarization; inhibition, % at 25 µM; hit rate 0.85% among 360,000;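 active means inhibition or corrected inhibition above about 18%, plus a signal ratio from 0.5 to 1.5, limit read from the data, passing the limit was not always enough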
Each line names hits and unclear results; the compound was inactive in the other large screens.

O=C(CCSc1ccc(Cl)cc1)c1ccco1	Fh CTSL1 inh 20
O=C(O)c1nn(-c2ccc(Cl)cc2)ccc1=O	CendR NRP1 mod 19
O=C(Cc1ccccc1)Nc1ccccc1N1CCOCC1	none
CC(=O)OC1CCC2(C)C3CCC4(C)C(C(C)=O)CCC4C3CC3OC32C1 (centres undefined)	none (no result: TPT1 inhibitor, Fh CTSL1 inh, PHOSPHO1 inh)
NS(=O)(=O)c1cc(C(=O)NCC2CCCCC2)ccc1Cl	none
N#CC(C#N)=NNc1ccc([N+](=O)[O-])cc1	Fh CTSL1 inh 24
CSc1cccc(CN2CCN(Cc3ccccc3)C(CCO)C2)c1 (centres undefined)	CendR NRP1 mod 24.3
O=C(NCC1CCCO1)c1cc2c([nH]c3ccccc32)c(-c2cccc(Cl)c2)n1 (centres undefined)	none
CSCC[C@@H](C(=O)NCc1cccs1)N1Cc2ccccc2C1=O	CendR NRP1 mod 21
COc1cc(NC(=O)CSc2nnc3ccc(-c4cccnc4)nn23)cc(OC)c1	none (no result: PHOSPHO1 inh)
COc1cccc(CNC(=O)COC(=O)/C=C/c2ccc(SC)cc2)c1	none (no result: TPT1 inhibitor, Fh CTSL1 inh, PHOSPHO1 inh)
COC(=O)c1cc(S(=O)(=O)N2CCOCC2)c(Cl)cc1N1CCOCC1	none
O=C(Nc1cccc(C(F)(F)F)c1)C1Cc2c(-c3cccc(F)c3)ccnc2O1 (centres undefined)	CendR NRP1 mod 30 (no result: TPT1 inhibitor, Fh CTSL1 inh, PHOSPHO1 inh)
CC(=O)c1cccc(CN2CCN(Cc3ccc(F)cc3)C(CCO)C2)c1 (centres undefined)	PHOSPHO1 inh 60.1
Nc1cc(C(=O)O)c(N)c2c1C(=O)c1ccccc1C2=O	CendR NRP1 mod 57
CCOc1ccc(OCCCC(=O)Nc2nc3ccccc3[nH]2)cc1	none
CCOc1ccc(CCN2C(=S)N([C@@H](CC(C)C)CN3CCC[C@@H]3CN3C(=S)NC[C@@H]3CC(C)C)C[C@@H]2Cc2ccc(O)cc2)cc1	CendR NRP1 mod 24 (no result: TPT1 inhibitor, Fh CTSL1 inh, PHOSPHO1 inh)
Cc1ccnc(NC(=O)c2ccc3c(c2)C(=O)N(CCC(C)C)C3=O)c1	none
C/C(=N/NS(=O)(=O)c1ccc(Br)cc1)c1ccc(NC(=O)c2ccc(C)o2)cc1	PHOSPHO1 inh 74.3
Cc1ccc(C)c(OCCCC(=O)O)c1	Fh CTSL1 inh 17
COC(=O)c1cc2sccc2n1CC(=O)Nc1cccc(SC)c1	none
OC(c1ccccc1)(c1nc(/C=C/c2ccc(C(F)(F)F)cc2)cs1)C(F)(F)F (centres undefined)	none (no result: TPT1 inhibitor, Fh CTSL1 inh, PHOSPHO1 inh)
C[C@@H]1CN([C@@H](C)CO)C(=O)Cc2cc(NS(=O)(=O)c3ccccc3)ccc2O[C@H]1CN(C)S(C)(=O)=O	CendR NRP1 mod 21 (no result: TPT1 inhibitor, Fh CTSL1 inh, PHOSPHO1 inh)
O=C1/C(=C/c2ccc(F)cc2)SC(=S)N1Nc1ncc(C(F)(F)F)cc1Cl	PHOSPHO1 inh 86
CN1/C(=C/C(=O)c2ccc(Cl)cc2)Sc2cc3c(cc21)OCO3	HNF4A DNA FP 45 (not shown: Rpn11 block)
O=C(NC(=S)N1CCCCC1)C12CC3CC(CC(C3)C1)C2	PHOSPHO1 inh 83.7
COC(=O)CC(c1ccc(C(C)C)cc1)n1cccc1 (centres undefined)	none
C[C@H](CO)N1C[C@H](C)[C@@H](CN(C)C(=O)Oc2ccccc2)OCc2cn(nn2)CCCC1=O	none (no result: TPT1 inhibitor, Fh CTSL1 inh, PHOSPHO1 inh)
CCCc1nn(C)c2c(=O)[nH]c(-c3cc(S(=O)(=O)N(CCO)CCO)ccc3OCC)nc12	PHOSPHO1 inh 63
Cc1cc(C(O)c2ncc(-c3ccccc3F)[nH]2)ccc1F (centres undefined)	none (no result: TPT1 inhibitor, Fh CTSL1 inh, PHOSPHO1 inh)
NC(c1csc(NC(=O)Nc2ccc(OC(F)(F)F)cc2)n1)C1CCCCC1 (centres undefined)	none (no result: TPT1 inhibitor, Fh CTSL1 inh, PHOSPHO1 inh)
CCOC(=O)c1cnc(-c2ccccc2)nc1Oc1ccccc1	none
CC(=O)Nc1ccc(S(=O)(=O)NCCC(=O)OCC(=O)c2cc(C)ccc2C)cc1	none (no result: TPT1 inhibitor, Fh CTSL1 inh, PHOSPHO1 inh)
NC1=C(Br)C(=O)c2ncccc2C1=O	CendR NRP1 mod 28 (no result: TPT1 inhibitor, Fh CTSL1 inh, PHOSPHO1 inh)
Cc1csc(=O)n1CCC(=O)OCC(=O)Nc1ccc(C(N)=O)cc1	CendR NRP1 mod 23.1 (no result: PHOSPHO1 inh)
N=C1/C(=C\c2ccc(-c3ccc(C(=O)O)cc3)o2)C(=O)N=C2SC=C(c3ccccc3)N12	Rpn11 block active (no result: TPT1 inhibitor, Fh CTSL1 inh)
CCC(CC)COC(=O)C1=C(C)NC(=O)NC1c1ccc(N(C)C)cc1 (centres undefined)	none
Cc1ccc(N=c2ssnc2Cl)cc1	PHOSPHO1 inh 101
O=C(c1cc(C2CC2)nn1-c1ccccc1)N1CCN(S(=O)(=O)c2cccc(F)c2)CC1	none (no result: TPT1 inhibitor, Fh CTSL1 inh, PHOSPHO1 inh)
CC1=NN(c2ccccc2)C(=O)/C1=C\c1cn(CCC#N)nc1-c1ccc(Cl)cc1	HNF4A DNA FP 35
